Test results reported in the supplement of paper PMC10849652.
Targets with a hit are over-represented here; the source holds about 7,900 in all. About 0.6% of all pairs of compound and target were hits.

Assays:
Assay in all cases: log2 fold change, soluble protein after heating vs DMSO (PISA); higher = thermal stabilisation; K562 cells, 10 uM, 30 min; active = over 0.2 and 3.5 SD of the protein, either way, in both replicates (recomputed)
[1] = compound: C1=CC=C(C=C1)[C@H](COC2=CC3=C(C=C2)NC(=O)N3)NC(=O)C4=CC=CN(C4=O)CC5=CC(=C(C=C5)F)F
Method in brief: (§1)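 For each measurement, 10 μM compound was applied for 30 min to K562 cells at 2×10^6 cells/mL. Aliquots were heated for 3 min across 48°C-58°C, pooled, and extracted in PBS with 0.5% NP-40 at 4°C; the supernatant after 21,000xg for 90 min was soluble protein. This was quantified by TMTpro 16plex LC-MS/MS with channel sums equalised, and thermal stability was reported relative to control samples from duplicates, on a log2 fold-change scale.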

[2] = compound: CC1=C(SC2=C1C(=N[C@H](C3=NN=C(N32)C)CC(=O)N)C4=CC=C(C=C4)Cl)C
Method in brief: as §1

[3] = compound: CC1=C2C(=CC=C1)N=C(N(C2=O)C3=CC=CC=C3C)CN4C=NC5=C(N=CN=C54)N
Method in brief: as §1

[4] = compound: Cc1sc2c(c1C)C(c1ccc(Cl)cc1)=N[C@@H](CC(=O)OC(C)(C)C)c1nnc(C)n1-2
Method in brief: as §1

[5] = compound: c1ccc([C@@H]2C[C@H]2NC2CCNCC2)cc1
Method in brief: as §1

Measured: log2 fold change

NSUN2 (UniProt Q08J23)
Chain of UniProt Q08J23 (Q08J23 whole entry, looked up): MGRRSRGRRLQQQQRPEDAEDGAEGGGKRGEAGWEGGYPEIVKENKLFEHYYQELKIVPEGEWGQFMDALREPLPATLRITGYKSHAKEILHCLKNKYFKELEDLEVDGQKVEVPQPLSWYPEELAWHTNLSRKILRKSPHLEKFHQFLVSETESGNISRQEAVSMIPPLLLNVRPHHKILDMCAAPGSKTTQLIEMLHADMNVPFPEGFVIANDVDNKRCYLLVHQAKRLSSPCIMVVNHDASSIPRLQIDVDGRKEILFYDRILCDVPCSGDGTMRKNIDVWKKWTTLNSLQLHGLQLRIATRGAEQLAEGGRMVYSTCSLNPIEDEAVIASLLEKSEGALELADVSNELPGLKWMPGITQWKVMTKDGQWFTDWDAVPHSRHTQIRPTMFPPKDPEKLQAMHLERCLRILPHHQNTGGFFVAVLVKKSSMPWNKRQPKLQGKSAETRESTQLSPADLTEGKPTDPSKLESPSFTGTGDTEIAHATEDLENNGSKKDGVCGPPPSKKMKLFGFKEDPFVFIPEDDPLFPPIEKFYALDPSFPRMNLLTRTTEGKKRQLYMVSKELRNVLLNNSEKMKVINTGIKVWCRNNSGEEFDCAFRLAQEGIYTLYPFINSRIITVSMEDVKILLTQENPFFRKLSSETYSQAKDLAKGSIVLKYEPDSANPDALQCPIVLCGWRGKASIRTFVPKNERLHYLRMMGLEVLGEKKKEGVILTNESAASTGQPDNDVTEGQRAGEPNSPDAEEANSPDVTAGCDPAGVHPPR
inactive: [1] -0.019 | [2] 0.023 | [3] 0.003 | [4] 0 | [5] 0.003

MYL12B (UniProt O14950)
Chain of UniProt O14950 (O14950 whole entry, looked up): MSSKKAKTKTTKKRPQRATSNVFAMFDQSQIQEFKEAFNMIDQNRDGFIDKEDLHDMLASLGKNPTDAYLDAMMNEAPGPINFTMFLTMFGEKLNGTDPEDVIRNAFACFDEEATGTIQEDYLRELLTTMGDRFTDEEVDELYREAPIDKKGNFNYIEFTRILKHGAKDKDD
inactive: [1] 0.028 | [2] 0.054 | [3] 0.009 | [4] -0.025 | [5] -0.077

NISCH (UniProt Q9Y2I1)
Chain of UniProt Q9Y2I1 (Q9Y2I1 whole entry, looked up): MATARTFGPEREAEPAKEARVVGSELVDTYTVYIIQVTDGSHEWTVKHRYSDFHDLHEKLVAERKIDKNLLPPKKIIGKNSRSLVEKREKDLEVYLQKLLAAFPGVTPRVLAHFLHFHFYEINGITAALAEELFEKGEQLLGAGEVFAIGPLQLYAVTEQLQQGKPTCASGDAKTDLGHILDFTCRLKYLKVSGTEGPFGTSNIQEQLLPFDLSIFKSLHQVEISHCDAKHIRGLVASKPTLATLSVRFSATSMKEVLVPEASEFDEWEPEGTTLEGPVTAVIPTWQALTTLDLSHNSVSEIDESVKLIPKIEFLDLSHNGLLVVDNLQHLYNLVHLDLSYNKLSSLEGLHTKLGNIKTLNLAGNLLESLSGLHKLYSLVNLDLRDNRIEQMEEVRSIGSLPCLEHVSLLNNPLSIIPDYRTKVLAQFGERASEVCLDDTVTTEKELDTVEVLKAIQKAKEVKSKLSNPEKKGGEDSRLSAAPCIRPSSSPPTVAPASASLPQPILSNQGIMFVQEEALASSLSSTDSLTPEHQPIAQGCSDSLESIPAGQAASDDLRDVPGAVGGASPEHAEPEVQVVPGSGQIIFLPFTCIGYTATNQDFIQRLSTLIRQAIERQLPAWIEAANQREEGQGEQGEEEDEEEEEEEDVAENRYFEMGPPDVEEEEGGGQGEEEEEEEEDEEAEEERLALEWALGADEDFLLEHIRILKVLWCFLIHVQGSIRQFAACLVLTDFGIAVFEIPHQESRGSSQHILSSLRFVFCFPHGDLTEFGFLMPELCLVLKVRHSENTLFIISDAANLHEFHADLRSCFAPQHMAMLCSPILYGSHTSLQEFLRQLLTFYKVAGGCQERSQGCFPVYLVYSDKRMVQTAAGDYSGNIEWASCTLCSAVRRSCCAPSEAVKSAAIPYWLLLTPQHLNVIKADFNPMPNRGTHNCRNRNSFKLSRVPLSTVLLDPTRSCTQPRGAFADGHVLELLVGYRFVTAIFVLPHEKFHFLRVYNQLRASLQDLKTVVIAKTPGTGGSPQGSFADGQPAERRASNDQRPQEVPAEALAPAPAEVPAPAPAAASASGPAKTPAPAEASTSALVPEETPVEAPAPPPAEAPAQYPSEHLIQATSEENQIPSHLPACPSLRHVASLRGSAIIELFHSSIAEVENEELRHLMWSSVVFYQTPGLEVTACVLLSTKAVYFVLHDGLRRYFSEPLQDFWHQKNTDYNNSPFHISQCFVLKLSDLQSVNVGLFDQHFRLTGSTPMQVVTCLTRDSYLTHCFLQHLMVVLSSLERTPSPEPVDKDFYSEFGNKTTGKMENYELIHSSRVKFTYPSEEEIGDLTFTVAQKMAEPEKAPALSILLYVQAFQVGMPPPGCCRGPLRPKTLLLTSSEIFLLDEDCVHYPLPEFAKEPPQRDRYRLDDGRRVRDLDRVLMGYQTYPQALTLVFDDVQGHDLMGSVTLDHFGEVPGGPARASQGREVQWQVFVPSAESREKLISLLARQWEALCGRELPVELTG
inactive: [1] 0.044 | [2] -0.02 | [3] 0.036 | [4] 0.044 | [5] -0.044

MPHOSPH10 (UniProt O00566)
Chain of UniProt O00566 (O00566 whole entry, looked up): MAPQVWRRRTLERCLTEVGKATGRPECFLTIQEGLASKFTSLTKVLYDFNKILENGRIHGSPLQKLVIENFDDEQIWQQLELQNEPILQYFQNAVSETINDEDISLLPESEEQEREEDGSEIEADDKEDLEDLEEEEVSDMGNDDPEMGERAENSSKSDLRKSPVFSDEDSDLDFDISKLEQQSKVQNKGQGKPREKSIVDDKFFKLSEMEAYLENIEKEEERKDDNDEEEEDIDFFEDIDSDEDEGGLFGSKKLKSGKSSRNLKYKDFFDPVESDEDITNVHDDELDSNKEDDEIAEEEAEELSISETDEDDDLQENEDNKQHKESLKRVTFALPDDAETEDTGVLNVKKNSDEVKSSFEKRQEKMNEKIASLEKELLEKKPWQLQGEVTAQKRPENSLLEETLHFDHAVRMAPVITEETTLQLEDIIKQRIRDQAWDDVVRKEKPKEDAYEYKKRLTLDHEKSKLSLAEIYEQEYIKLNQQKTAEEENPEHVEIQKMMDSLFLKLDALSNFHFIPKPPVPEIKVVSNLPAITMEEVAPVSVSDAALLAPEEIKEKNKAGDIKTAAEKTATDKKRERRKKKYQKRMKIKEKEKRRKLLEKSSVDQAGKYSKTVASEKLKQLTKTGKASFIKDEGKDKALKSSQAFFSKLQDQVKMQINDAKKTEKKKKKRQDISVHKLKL
inactive: [1] 0.023 | [2] -0.279 | [3] -0.206 | [4] 0.094 | [5] -0.024

NOP53 (UniProt Q9NZM5)
inactive: [1] 0.103 | [2] -0.332 | [3] -0.415 | [4] 0.353 | [5] 0.097

MRPS24 (UniProt Q96EL2)
inactive: [1] -0.016 | [2] -0.026 | [3] -0.026 | [4] 0.148 | [5] 0.037

NCOA7 (UniProt Q8NI08)
Chain of UniProt Q8NI08 (Q8NI08 whole entry, looked up): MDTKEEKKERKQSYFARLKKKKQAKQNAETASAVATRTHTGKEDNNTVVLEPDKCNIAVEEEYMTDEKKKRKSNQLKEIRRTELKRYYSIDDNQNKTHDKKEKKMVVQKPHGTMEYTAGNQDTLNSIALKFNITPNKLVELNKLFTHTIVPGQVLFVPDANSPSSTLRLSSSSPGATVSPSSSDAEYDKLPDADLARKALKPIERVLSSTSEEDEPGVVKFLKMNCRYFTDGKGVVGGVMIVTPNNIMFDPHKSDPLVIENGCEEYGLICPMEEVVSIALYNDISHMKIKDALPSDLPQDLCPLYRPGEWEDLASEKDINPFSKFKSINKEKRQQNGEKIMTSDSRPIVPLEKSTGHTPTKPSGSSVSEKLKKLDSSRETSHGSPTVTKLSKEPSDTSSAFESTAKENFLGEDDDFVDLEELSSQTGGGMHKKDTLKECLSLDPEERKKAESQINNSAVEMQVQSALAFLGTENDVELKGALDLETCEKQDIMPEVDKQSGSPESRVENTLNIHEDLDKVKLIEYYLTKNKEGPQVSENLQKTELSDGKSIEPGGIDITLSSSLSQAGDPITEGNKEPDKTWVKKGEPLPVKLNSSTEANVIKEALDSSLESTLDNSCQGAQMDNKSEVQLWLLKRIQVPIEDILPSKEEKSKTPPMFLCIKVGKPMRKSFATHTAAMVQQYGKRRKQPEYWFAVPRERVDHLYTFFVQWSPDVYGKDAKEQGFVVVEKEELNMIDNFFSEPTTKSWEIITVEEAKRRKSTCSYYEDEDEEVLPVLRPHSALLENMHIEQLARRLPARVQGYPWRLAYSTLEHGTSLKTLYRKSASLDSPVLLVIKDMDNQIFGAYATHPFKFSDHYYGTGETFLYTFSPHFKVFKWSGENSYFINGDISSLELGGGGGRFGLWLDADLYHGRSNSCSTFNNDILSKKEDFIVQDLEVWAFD
inactive: [1] 0.03 | [2] 0.093 | [3] 0.036 | [4] 0.016 | [5] -0.058

NMD3 (UniProt Q96D46)
Chain of UniProt Q96D46 (Q96D46 whole entry, looked up): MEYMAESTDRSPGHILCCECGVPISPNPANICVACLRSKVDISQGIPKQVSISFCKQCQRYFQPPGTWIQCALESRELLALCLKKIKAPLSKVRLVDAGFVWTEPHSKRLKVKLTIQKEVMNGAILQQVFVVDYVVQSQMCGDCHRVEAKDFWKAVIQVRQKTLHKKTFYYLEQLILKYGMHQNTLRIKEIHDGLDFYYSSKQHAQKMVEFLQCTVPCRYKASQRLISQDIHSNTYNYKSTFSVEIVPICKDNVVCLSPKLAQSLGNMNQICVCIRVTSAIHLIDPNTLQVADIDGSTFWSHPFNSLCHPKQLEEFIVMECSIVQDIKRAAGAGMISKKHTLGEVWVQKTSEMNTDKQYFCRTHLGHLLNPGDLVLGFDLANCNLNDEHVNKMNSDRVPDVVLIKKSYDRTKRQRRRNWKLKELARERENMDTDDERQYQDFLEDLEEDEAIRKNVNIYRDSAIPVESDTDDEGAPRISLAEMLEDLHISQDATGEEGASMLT
inactive: [1] -0.046 | [2] 0.049 | [3] 0.01 | [4] -0.02 | [5] -0.11

MT-ND4 (UniProt P03905)
Chain of UniProt P03905 (P03905 whole entry, looked up): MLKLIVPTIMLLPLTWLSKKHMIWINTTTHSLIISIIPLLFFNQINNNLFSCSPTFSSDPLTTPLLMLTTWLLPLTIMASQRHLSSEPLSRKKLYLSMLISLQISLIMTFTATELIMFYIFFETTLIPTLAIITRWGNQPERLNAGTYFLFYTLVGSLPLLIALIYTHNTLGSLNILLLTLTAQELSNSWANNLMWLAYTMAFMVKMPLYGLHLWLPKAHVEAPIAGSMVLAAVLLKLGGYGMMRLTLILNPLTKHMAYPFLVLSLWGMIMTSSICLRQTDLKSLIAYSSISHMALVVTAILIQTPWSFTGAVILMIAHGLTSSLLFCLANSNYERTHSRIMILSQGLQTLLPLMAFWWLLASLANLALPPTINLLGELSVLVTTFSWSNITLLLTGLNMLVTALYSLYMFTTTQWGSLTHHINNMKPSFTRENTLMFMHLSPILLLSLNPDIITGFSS
inactive: [1] -0.124 | [2] -0.017 | [3] -0.045 | [4] -0.057 | [5] 0.036
